Assay [1] has as its target Mitogen-activated protein kinase 11 (Homo sapiens) (UniProt Q15759). To be noted: at 1 µM.
Assay [2] shares this target. To be noted: at 10 µM.
Assay [3] has as its target T1, Mitogen-activated protein kinase 13 (Homo sapiens) (UniProt O15264).
T1 sequence (whole entry): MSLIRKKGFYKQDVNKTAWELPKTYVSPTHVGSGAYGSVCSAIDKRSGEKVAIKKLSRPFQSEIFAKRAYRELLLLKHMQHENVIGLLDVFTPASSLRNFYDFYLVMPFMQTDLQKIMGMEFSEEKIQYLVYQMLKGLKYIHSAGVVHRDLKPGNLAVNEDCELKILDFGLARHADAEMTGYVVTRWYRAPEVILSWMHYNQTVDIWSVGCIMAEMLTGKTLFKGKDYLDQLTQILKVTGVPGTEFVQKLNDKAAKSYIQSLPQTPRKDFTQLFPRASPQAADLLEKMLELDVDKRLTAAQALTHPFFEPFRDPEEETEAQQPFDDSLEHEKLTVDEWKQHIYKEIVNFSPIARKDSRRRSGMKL
To be noted: at 1 µM.

Assay [4] concerns the target T1, Mitogen-activated protein kinase 13 (Homo sapiens). To be noted: at 10 µM.
Assay [5] deals with T2, Serine/threonine-protein kinase Sgk1 (Homo sapiens) (UniProt O00141).
T2 sequence (whole entry): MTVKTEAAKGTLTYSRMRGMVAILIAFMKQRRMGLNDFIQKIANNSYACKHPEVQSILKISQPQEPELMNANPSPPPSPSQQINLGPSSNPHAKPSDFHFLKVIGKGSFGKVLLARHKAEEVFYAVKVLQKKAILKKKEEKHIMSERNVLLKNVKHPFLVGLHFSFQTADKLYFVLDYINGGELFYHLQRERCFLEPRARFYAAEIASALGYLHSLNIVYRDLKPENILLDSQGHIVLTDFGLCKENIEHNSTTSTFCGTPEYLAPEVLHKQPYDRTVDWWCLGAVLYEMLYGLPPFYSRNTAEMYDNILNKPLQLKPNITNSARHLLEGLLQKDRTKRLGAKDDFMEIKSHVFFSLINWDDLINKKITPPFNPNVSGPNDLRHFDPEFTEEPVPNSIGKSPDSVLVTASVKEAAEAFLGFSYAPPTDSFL
To be noted: at 1 µM.

For assay [6], the target named is T2, Serine/threonine-protein kinase Sgk1 (Homo sapiens). The note with it: at 10 µM.
For assay [7], the target named is T3, Serine/threonine-protein kinase Sgk2 (Homo sapiens) (UniProt Q9HBY8).
T3 sequence (whole entry): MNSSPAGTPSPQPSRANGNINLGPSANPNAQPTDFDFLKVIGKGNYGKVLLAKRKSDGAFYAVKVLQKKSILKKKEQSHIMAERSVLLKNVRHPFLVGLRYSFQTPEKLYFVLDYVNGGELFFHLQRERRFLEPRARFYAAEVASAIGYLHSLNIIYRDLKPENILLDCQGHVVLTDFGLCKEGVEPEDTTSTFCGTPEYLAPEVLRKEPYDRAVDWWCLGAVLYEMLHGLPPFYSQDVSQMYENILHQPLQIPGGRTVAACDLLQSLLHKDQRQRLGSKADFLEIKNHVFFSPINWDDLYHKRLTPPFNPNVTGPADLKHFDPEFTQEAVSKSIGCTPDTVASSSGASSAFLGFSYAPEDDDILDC
The note with it: at 1 µM.

The target of assay [8] is T3, Serine/threonine-protein kinase Sgk2 (Homo sapiens). To be noted: at 10 µM.
Assay [9] concerns the target T4, Serine/threonine-protein kinase Sgk3 (Homo sapiens) (UniProt Q96BR1).
T4 sequence (whole entry): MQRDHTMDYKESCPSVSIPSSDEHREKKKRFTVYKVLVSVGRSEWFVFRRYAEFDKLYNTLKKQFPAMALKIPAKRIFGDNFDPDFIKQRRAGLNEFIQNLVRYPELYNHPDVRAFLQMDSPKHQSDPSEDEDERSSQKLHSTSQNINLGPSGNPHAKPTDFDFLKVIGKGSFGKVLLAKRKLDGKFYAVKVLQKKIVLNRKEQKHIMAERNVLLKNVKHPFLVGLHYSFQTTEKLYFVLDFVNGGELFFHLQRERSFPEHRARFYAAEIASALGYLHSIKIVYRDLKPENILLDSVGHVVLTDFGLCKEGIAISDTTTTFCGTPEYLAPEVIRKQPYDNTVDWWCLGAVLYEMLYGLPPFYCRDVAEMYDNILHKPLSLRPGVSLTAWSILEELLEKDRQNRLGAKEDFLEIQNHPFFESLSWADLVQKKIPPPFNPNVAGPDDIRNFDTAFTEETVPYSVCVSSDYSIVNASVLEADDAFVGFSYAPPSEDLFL
The note with it: at 10 µM.

Assay [10] concerns the target Serine/threonine-protein kinase SIK1 (Homo sapiens) (UniProt P57059). The note with it: at 1 µM.

Sequence of Serine/threonine-protein kinase SIK1 (Homo sapiens) (P57059 whole entry): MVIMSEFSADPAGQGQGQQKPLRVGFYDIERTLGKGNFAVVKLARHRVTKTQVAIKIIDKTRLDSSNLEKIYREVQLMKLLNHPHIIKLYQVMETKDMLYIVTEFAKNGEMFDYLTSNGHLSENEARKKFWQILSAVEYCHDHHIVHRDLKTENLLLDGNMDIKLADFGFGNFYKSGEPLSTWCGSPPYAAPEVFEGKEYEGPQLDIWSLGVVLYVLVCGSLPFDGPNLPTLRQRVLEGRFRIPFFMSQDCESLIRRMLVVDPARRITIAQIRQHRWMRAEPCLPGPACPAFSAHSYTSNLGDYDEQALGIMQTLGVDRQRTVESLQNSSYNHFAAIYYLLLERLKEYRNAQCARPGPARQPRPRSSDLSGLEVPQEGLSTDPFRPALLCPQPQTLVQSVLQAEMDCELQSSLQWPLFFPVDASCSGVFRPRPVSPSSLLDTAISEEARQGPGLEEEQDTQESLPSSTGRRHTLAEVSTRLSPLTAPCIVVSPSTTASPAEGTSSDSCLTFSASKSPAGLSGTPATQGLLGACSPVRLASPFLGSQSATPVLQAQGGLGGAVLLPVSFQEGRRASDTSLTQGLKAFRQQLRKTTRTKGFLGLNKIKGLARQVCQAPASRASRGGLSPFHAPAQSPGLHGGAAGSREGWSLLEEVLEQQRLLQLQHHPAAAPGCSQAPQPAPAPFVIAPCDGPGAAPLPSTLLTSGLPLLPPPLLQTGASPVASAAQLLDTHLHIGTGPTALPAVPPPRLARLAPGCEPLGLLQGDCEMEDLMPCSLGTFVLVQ
Sequence of Mitogen-activated protein kinase 11 (Homo sapiens) (Q15759 whole entry): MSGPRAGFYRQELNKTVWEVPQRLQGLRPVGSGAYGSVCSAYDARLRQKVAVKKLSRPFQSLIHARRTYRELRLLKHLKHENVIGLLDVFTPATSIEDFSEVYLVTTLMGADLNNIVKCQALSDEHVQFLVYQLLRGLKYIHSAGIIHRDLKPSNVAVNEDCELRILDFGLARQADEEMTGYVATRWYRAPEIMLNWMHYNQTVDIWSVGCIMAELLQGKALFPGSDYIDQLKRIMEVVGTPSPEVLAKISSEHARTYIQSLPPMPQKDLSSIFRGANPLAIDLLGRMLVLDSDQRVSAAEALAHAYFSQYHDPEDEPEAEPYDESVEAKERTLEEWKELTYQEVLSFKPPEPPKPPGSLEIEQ

Take `O=c1cc(-c2cccc3c2Sc2ccccc2S3)oc(N2CCOCC2)c1`: the residual activity in assay [1] is 111%; in assay [2], 109%; in assay [3], 107%; in assay [4], 105%; in [5], 103%; in assay [6], 100%. Further, the residual activity in assay [7] was 91%; in [8] it was 72%; in assay [9], 78%; in assay [10] it was 137%.
Regarding `Oc1c2ccccc2c2c3c(cccc13)N=N2`, the residual activity in [1] came out at 88%; in assay [2], 79%; in [3], 96%; in [4] it was 73%; in [5], 60%; in assay [6], 24%. The residual activity is 71% in assay [7], 33% in assay [8], 58% in assay [9] and 96% in assay [10].
Consider `CO[C@@H]1[C@H](N(C)C(=O)c2ccccc2)C[C@H]2O[C@]1(C)n1c3ccccc3c3c4c(c5c6ccccc6n2c5c31)C(=O)NC4`, for which the residual activity turned out to be 86% in assay [1]; 98% in assay [2]; 92% in assay [3]; 77% in assay [4]; 57% in assay [5]; 18% in assay [6]. The residual activity in [7] worked out at 80%; in [8] it was 46%; in assay [9] it was 78%; in assay [10] it was 4%.
For the compound `O=C1c2ccccc2-[n+]2ccc3c([nH]c4ccccc43)c21`, the residual activity in assay [1] was found to be 94%; in [2], 89%; in assay [3], 103%; in assay [4], 96%; in assay [5], 88%; in [6], 95%. For the same compound, the residual activity in assay [7] turned out to be 73%; in assay [8], 76%; in [9] it was 80%; in [10], 116%.
For `Nc1nc(Nc2ccc(S(N)(=O)=O)cc2)nn1C(=S)Nc1c(F)cccc1F`, the residual activity in assay [1] was determined as 56%; in assay [2] it was 24%; in [3], 43%; in [4] it was 46%; in [5], 53%; in [6], 16%. The residual activity was 36% in [7], 6% in [8], 40% in assay [9] and -2% in [10].
In the case of `O=C1Nc2cc(Br)ccc2/C1=C1/Nc2ccccc2/C1=N\O`, the residual activity in assay [1] came out at 97%; in assay [2] it was 92%; in [3], 89%; in assay [4], 92%; in assay [5], 28%; in [6], 14%. Also, the residual activity in [7] came out at 47%; in [8] it was 55%; in assay [9] it was 64%; in [10] it was 18%.
Take `O=C(O)c1ccc2c3c1cccc3c(=O)n1c3ccccc3nc21`: the residual activity was 116% in assay [1]; 48% in assay [2]; 119% in assay [3]; 100% in assay [4]; 91% in assay [5]; 103% in assay [6]. The residual activity in assay [7] is 116%; in assay [8], 85%; in assay [9], 83%; in [10], 106%.
In the case of `O=C1NC(=O)c2c1c1c3ccccc3[nH]c1c1[nH]c3cc(Br)ccc3c21`, the residual activity in [1] was determined as 105%; in assay [2] it was 107%; in [3], 101%; in [4] it was 94%; in assay [5], 44%; in assay [6] it was 50%. Further, the residual activity in assay [7] was determined as 64%; in assay [8], 69%; in assay [9], 78%; in [10], 111%.
As for `COc1ccc(S(=O)(=O)N(CCO)c2ccccc2CN(C)C/C=C/c2ccc(Cl)cc2)cc1`, the residual activity was 94% in assay [1]; 88% in assay [2]; 106% in assay [3]; 92% in assay [4]; 85% in assay [5]; 89% in assay [6]. In addition, the residual activity in assay [7] was determined as 115%; in assay [8], 96%; in [9], 78%; in assay [10], 119%.
Turning to `NC(=O)c1ccc2[nH]c(-c3ccc(Oc4ccc(Cl)cc4)cc3)nc2c1`, the residual activity came to 99% in assay [1]; 101% in assay [2]; 105% in [3]; 101% in assay [4]; 90% in [5]; 174% in assay [6]. Also, the residual activity in assay [7] is 112%; in [8], 104%; in assay [9], 103%; in assay [10], 108%.
Turning to `Oc1n[nH]c2nnc(-c3c(-c4ccccc4)nn4ccccc34)cc12`, the residual activity was found to be 94% in assay [1]; 91% in assay [2]; 96% in assay [3]; 96% in assay [4]; 69% in assay [5]; 86% in [6]. For the same compound, the residual activity in assay [7] is 96%; in assay [8], 80%; in [9], 81%; in [10] it was 109%.
For `COc1ccc(C(=O)Nc2sc3c(c2C(N)=O)CCCC3)cc1OC`, the residual activity in assay [1] was 96%; in assay [2] it was 105%; in assay [3], 100%; in assay [4] it was 91%; in [5], 85%; in assay [6], 109%. The residual activity was determined as 99% in assay [7], 52% in assay [8], 90% in assay [9] and 91% in [10].
For `COc1cccc(-c2cc(=O)c3ccccc3o2)c1N`, the residual activity in assay [1] stood at 101%; in [2], 92%; in assay [3], 99%; in assay [4] it was 96%; in assay [5], 79%; in assay [6], 120%. In addition, the residual activity came to 89% in assay [7], 95% in assay [8], 86% in assay [9] and 140% in assay [10].
With `CC(C)n1cnc2/c(=N/c3cccc(Cl)c3)nc(NCCO)[nH]c21`, the residual activity came to 101% in assay [1]; 94% in assay [2]; 103% in assay [3]; 99% in assay [4]; 89% in assay [5]; 110% in assay [6]. For the same compound, the residual activity was determined as 105% in assay [7], 83% in assay [8], 82% in assay [9] and 90% in assay [10].
In the case of `Cc1ccc(NC2=CC(=O)c3sc(C)nc3C2=O)cc1`, the residual activity in assay [1] worked out at 102%; in assay [2] it was 100%; in assay [3], 98%; in assay [4] it was 96%; in assay [5], 87%; in assay [6], 92%. Besides, the residual activity in assay [7] came out at 103%; in assay [8] it was 82%; in assay [9], 83%; in assay [10], 109%.
Take `O=c1c2ccccc2[nH]c(=S)n1CCN1CCC(=C(c2ccc(F)cc2)c2ccc(F)cc2)CC1`: the residual activity was 103% in assay [1]; 102% in assay [2]; 102% in assay [3]; 89% in [4]; 92% in [5]; 43% in assay [6]. Also, the residual activity in assay [7] was 90%; in assay [8] it was 88%; in assay [9], 72%; in [10], 95%.

Values taken from ChEMBL document CHEMBL2218924, “A broad activity screen in support of a chemogenomic map for kinase signalling research and drug discovery” (Biochem J, 2013).
